Data as given in PubChem BioAssay (NCI).
About 83,000 compounds went through this panel and 20% of them were active in at least one assay; those are over-represented in the sample as a whole.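 Note: values are percent growth. 100 is the growth of untreated cells, values between 100 and 0 indicate rising inhibition; between -100 and 0 indicates cell death.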 Unmarked numbers belong to inactive results. Calls of active or inactive are those of the source. Rule for the calls: active = growth percent below 10; inactive = the rest.

Columns and labels:
Test in all cases: NCI-60 one-dose screen, 48 h (100 = growth as untreated, 0 = no growth, -100 = all killed)
Details in all cases: 10 µM unless noted
NCI-H23 lung = test system: NCI-H23 lung
NCI-H226 lung = test system: NCI-H226 lung
NCI-H322M lung = test system: NCI-H322M lung
HOP-62 NSCLC = test system: HOP-62 NSCLC
NCI-H460 lung = test system: NCI-H460 lung
NCI-H522 lung = test system: NCI-H522 lung
A549/ATCC NSCLC = test system: A549/ATCC NSCLC
786-0 renal = test system: 786-0 renal
COLO 205 colon = test system: COLO 205 colon
DU-145 prostate = test system: DU-145 prostate
K-562 leukemia = test system: K-562 leukemia
MALME-3M melanoma = test system: MALME-3M melanoma
MDA-MB-231 breast = test system: MDA-MB-231 breast
RXF 393 renal = test system: RXF 393 renal
SF-268 CNS = test system: SF-268 CNS
SF-295 CNS = test system: SF-295 CNS
UACC-257 melanoma = test system: UACC-257 melanoma
M14 melanoma = test system: M14 melanoma
HCT-15 colon = test system: HCT-15 colon
SF-539 CNS = test system: SF-539 CNS

Structure (SMILES) | growth (NCI-H23 lung) | growth (NCI-H226 lung) | growth (NCI-H322M lung) | growth (HOP-62 NSCLC) | growth (NCI-H460 lung) | growth (NCI-H522 lung) | growth (A549/ATCC NSCLC) | growth (786-0 renal) | growth (COLO 205 colon) | growth (DU-145 prostate) | growth (K-562 leukemia) | growth (MALME-3M melanoma) | growth (MDA-MB-231 breast) | growth (RXF 393 renal) | growth (SF-268 CNS) | growth (SF-295 CNS) | growth (UACC-257 melanoma) | growth (M14 melanoma) | growth (HCT-15 colon) | growth (SF-539 CNS)
Cc1cc(CC(=O)O)n(C)c1C(=O)c1ccc(Cl)cc1 | 96.3% | 95.2% | 120% | 117% | 115% | 101% | 108% | 103% | 114% | 125% | 103% | 102% | 109% | 117% | 114% | 93.1% | 104% | 106% | 103% | 
N#Cc1cnc2cc(OC[C@H](O)CO)c(NC(=O)CC3CSSC3)cc2c1Nc1ccc(OCc2cccc(F)c2)c(Cl)c1 | -73.4% (active) | -62.3% (active) | -85.4% (active) | -60.8% (active) | -70.7% (active) | -68.3% (active) | -69.3% (active) | -63.2% (active) | -79.4% (active) | -93.5% (active) | -100% (active) | -67% (active) | -54.9% (active) | -86.1% (active) | -56.3% (active) | -82.1% (active) |  | -66.8% (active) | 27.3% | -85.8% (active)
Nc1nc(N)c([N+](=O)[O-])c(=O)[nH]1 | 97.8% | 102% | 104% | 84.7% | 106% | 103% | 97.8% | 110% | 109% | 113% | 108% | 118% | 115% | 114% | 115% |  | 103% | 106% | 104% | 106%
COc1ccc(-c2oc3cc(O)c(OC)c(O)c3c(=O)c2OC)cc1O | 16.1% | 73.5% | 46.7% | 43% | 1.5% (active) | -30.3% (active) | 19.7% | 23.2% | 101% | -18.4% (active) | 8.02% (active) | 38.9% | 11.1% | 7.24% (active) | 13.6% |  | 53.4% | -24.8% (active) | 17.3% | -16% (active)
CC(c1cc(Cl)ccc1O)c1cc(Cl)ccc1O | 17.9% | 82.5% | 80% | 84.3% | 15.7% | -39.3% (active) | 29.3% | 90% | 41.2% | 50.7% | 28.7% | 16.5% | 43.8% | 49.6% | 35% | 45.9% | 33% | 22.7% | 29.7% | 
C[n+]1ccc(C#N)c2ccccc21 | 94.7% | 93.3% | 98% | 94.4% | 109% | 68.2% | 106% | 90.2% | 48.8% | 91.8% | 84.8% | 26.7% | 101% | 78.8% | 92% |  | 110% | 98.6% | 88.4% | 99.5%
Fc1ccc(-c2nnc(/C=C/c3cn(-c4ccccc4)nc3-c3ccccc3)o2)cc1 | 88% | 92.8% | 95.5% | 87.4% | 78.6% | 85.3% | 75.2% | 89.8% | 94.2% | 110% | 107% | 88.9% | 94.2% | 105% | 103% | 94.4% |  | 93.1% | 96.1% | 89.1%
Nc1ccc(S(=O)(=O)Nc2ncccn2)cc1 | 114% | 100% | 120% | 108% | 108% | 106% | 100% | 107% | 114% | 104% | 104% | 118% | 98.6% | 118% | 108% | 104% | 105% | 115% | 99.1% | 
